Source: PubChem BioAssay (NCATS)
Results filed as inconclusive are left out. A call without a number means that no potency is given here. Calls of active or inactive are those of the source. Unless noted, calls come from the whole dose curve; as a rule, active = well fitted curve in the direction sought with a large enough effect; inconclusive = small, poorly fitted or top-dose-only effect, or another doubt; inactive = no such curve, though single readings can be large; an effect the other way counts as inactive or inconclusive.

Columns and labels:
[1] = qHTS for Inhibitors of Plasmodium falciparum (CP250) proliferation (AID 504320)
Outline: (§1)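 Erythrocytes infected with P. falciparum line (0.3% parasitemia, 2.5% hematocrit final) incubated with compounds 72 h at 37 °C, 5% CO2; SYBR Green lysis buffer added, fluorescence read next day. Normalized to 0.29 uM artemisinin and DMSO.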

[2] = molecular target: Atrial natriuretic peptide receptor 1 (Homo sapiens) (UniProt P16066); experiment: Natriuretic polypeptide receptor (hNpr1) antagonism - Pilot CMLD screen (AID 1347052; calls by dose curve;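 note: HEK293 cells with hNpr1 stimulated by hNppA peptide at 0.1 nM; cGMP level read as GloSensor luciferase luminescence after agonist stimulation; series mostly up to about 9.2 µM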)
[3] = qHTS for Inhibitors of Plasmodium falciparum (HB3) proliferation (AID 504318); note: nearly all actives have a fitted effect of over 60% in size; note: potency is the fitted concentration of half-maximal effect
Outline: as §1

Sequence of Atrial natriuretic peptide receptor 1 (Homo sapiens) (P16066 whole entry, looked up): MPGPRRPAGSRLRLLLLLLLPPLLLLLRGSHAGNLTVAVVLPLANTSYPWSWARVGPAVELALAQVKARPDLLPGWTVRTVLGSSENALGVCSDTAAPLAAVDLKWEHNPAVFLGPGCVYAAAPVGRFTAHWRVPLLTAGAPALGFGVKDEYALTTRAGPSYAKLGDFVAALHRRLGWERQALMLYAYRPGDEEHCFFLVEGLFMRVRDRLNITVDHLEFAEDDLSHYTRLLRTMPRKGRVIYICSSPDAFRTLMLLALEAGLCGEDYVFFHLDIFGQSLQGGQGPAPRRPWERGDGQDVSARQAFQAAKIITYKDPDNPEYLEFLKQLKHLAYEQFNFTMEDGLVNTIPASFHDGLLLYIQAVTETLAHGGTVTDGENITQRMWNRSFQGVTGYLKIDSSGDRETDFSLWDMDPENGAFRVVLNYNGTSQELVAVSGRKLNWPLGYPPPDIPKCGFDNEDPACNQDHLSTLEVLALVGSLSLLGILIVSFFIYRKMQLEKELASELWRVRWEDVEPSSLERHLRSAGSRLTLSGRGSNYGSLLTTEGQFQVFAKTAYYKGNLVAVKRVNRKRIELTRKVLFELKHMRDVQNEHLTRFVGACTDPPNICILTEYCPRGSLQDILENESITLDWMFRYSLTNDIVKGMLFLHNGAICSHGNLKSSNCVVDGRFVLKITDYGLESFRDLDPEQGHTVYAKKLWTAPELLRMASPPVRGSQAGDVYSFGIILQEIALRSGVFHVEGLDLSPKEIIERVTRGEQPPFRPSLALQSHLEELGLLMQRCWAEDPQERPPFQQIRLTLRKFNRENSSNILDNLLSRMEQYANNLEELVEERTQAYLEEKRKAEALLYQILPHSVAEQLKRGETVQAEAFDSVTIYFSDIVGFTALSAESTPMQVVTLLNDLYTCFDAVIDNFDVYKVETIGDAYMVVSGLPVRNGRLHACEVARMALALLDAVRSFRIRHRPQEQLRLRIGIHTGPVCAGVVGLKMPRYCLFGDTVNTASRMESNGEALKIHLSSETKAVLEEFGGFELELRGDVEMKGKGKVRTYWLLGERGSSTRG

| Compound | Potency [1] | Potency [2] | Potency [3] |
| --- | --- | --- | --- |
| COc1ccc([C@]23Cc4ccccc4[C@H](O2)C2=C(CCCC2=O)O3)cc1 | inactive | inactive | – |
| CC(C)=CCCC(C)=CCN1C(=O)[C@]2(O[C@H](COc3ccccc3)CC3=CCCC32)c2c(Br)cccc21 (some centres not stated) | – | inactive | 1.69 µM (active) |
| C[C@H]1C[C@@H](C)O[C@@]2(C1)C(=O)N(Cc1ccc(F)cc1)c1ccccc12 | inactive | inactive | inactive |
